# Test results: PubChem BioAssay (NCI)
# The panel holds about 79,000 compounds, 15% with a hit somewhere; the sample as a whole holds those more often. Unmarked numbers belong to inactive results. Active and inactive are the calls of the source. No stated cut-off is given here; in the data, active means growth inhibition above about 70%; inactive means the rest.
# Assay: NCI Yeast Anticancer Drug Screen. Data for the bub3 strain (AID 167)
# Settings: S. cerevisiae bub3 mutant strain, hits give high values
# Protocol: Growth inhibition of yeast strains with defined genetic alterations is measured as a screen for potential anti-cancer activity. Selected strains with alterations in DNA damage repair or cell cycle control were exposed to compounds and growth inhibition was measured relative to vehicle treated controls. The strain used in this assay is bub3
# [1] = at 5.0 µM (retest, dose inferred, filed as 0.5)
# [2] = at 50.0 µM (retest, dose inferred, filed as 5.0)
Compound,growth inhibition (at 1.2 µM) [%],growth inhibition (at 3.7 µM) [%],growth inhibition [1],growth inhibition (at 11.0 µM),growth inhibition (at 33.0 µM),growth inhibition [2],growth inhibition (at 50.0 µM),growth inhibition (at 100.0 µM)
Nc1nnc(N)n1-n1c(N)nnc1N,-1,-1,-18%,2%,3%,57%,1.05%,0%
C/C(CCl)=N/NC1=NC(c2ccccc2Cl)P(=O)(NCCCNP2(=O)SC(N/N=C(/C)CCl)=NC2c2ccccc2Cl)S1 (stereo unspecified),0,-5,-32%,0%,25%,61%,95.2% (active),18%
CN(CCc1ccc(Br)cc1)CCN1CCCCC1,20,29,20%,60%,94% (active),88% (active),91% (active),98% (active)
CC[C@@]1(O)C(=O)OCc2c1cc1n(c2=O)Cc2cc3ccccc3nc2-1,-12,15,-16%,90% (active),95% (active),90% (active),78.5% (active),96% (active)
Clc1c(Cl)c(Cl)c([S][Pb]([c]2ccccc2)([c]2ccccc2)[c]2ccccc2)c(Cl)c1Cl,–,–,92% (active),–,–,96% (active),98.5% (active),–
c1ccc2c(NCCCCCCCCNc3c4ccccc4nc4ccccc34)c3ccccc3nc2c1,–,–,68%,–,–,49%,80.2% (active),–
CCOP(=S)(OCC)OC(c1ccc(Cl)cc1)c1ccc(Cl)cc1,–,–,11%,–,–,18%,49.6%,–
